Screening data: PubChem BioAssay, NMMLSC
Only some compounds are listed: those with a hit (about 2.5% of all), similar ones and a draw of the others.
MEKK2wt PB1 HTS = raises or lowers MEK5 binding to wildtype human MEKK2 PB1 domain; 1.1% of 290,000 active; Q9Y2U5; AID 1531; binding response (% of control), % at 10 µM; bead flow cytometry, Alexa488-MEK5 binding to MEKK2 WT; actives lie on both sides; in the data active = binding response below about 67% or above about 130%
MEKK3 PB1 HTS = raises or lowers MEK5 binding to the human MEKK3 PB1 domain; 1.4% of 290,000 active; AID 1529; bead-based flow cytometry, Alexa488-MEK5 binding to MEKK3; actives lie on both sides; 0 = blocked by unlabeled MEK5, 100 = vehicle; binding response (% of control), % at 10 µM; Q99759;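 active = binding response more than 3 SD above or below the average of its plate-row segment, actives on both sides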;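 note: Alexa488 bead fluorescence after subtracting the streptavidin-only scavenger bead signal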
GRK2 aptamer HTS = inhibitors of human GRK2 displacing RNA aptamer. P25098. bead flow cytometry, FAM-aptamer displacement from GRK2. inhibition of aptamer binding, % at 10 µM. 0.59% of 330,000 active;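 active = inhibition of aptamer binding above 40%, roughly 3 SD of noise, on plates passing a quality check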;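 note: median bead fluorescence of bound FAM aptamer so fluorescent compounds give negative values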
Target sequence (P25098 whole entry, looked up): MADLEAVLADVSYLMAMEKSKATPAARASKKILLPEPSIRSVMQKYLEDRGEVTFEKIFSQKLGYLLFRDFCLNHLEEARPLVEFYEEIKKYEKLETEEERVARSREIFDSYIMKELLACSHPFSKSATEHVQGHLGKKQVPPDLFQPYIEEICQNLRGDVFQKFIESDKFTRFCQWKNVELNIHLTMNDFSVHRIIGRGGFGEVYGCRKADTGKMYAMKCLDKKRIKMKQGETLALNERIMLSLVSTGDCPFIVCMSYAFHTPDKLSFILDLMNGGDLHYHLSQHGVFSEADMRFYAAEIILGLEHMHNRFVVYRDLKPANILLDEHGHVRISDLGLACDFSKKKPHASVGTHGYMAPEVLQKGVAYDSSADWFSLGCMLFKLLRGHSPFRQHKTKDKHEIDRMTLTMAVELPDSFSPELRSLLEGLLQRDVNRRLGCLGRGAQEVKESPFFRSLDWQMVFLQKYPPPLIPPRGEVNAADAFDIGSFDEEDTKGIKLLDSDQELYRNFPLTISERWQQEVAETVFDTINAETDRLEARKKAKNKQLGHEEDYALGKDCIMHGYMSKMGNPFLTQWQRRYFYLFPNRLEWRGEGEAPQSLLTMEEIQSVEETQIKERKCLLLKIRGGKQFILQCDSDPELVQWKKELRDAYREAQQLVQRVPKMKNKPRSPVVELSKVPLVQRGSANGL
MEKK2 mut-MEK5 = signal of MEK5 binding to mutant human MEKK2 PB1 domain; bead flow cytometry, Alexa488-MEK5 binding to MEKK2 mutant; 0.35% of 290,000 active; percent response, % at 10 µM; in the data active = percent response above about 24%, passing the limit was not always enough
MEKK2wt confirm = raises or lowers MEK5 binding to wildtype human MEKK2, retest | bead flow cytometry, Alexa488-MEK5 binding to MEKK2 WT; actives lie on both sides | binding response (% of control), % at 10 µM | shares compounds with MEKK3 PB1 HTS | 2.4% of 5,900 active; in the data active = binding response below about 16% or above about 210%; inactive = in between
MEKK2mut confirm = signal of MEK5 binding to mutant human MEKK2, retest; shares compounds with MEKK3 PB1 HTS; bead flow cytometry, Alexa488-MEK5 binding to MEKK2 mutant; percent response, % at 10 µM; 2% of 5,900 active; AID 1893; in the data active = percent response mostly above about 71%, no sharp cut-off; inactive = mostly below about 38%;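 note: higher means compound restores mutant binding toward wildtype level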
MEKK3-MEK5 inh = confirmation of inhibitors of MEK5 binding to human MEKK3 | shares compounds with MEKK3 PB1 HTS | bead flow cytometry, Alexa488-MEK5 binding to MEKK3; stronger effect = lower value | binding response (% of control), % at 10 µM | 1.8% of 5,900 active | AID 1894;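 active = binding response below 72% of control, or above a set upper limit, though filed actives all read lower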;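 note: 100% = DMSO only wells and 0% = binding blocked by excess unlabeled MEK5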
Numbers without * were called inactive; nt = no result given; [ ] = dose if it differs, or a comment.

SMILES | MEKK2wt PB1 HTS | MEKK3 PB1 HTS | GRK2 aptamer HTS | MEKK2 mut-MEK5 | MEKK2wt confirm | MEKK2mut confirm | MEKK3-MEK5 inh
CCCCCCCCCCCCN1C/C(=C\C(=O)OCC)c2cc(C(F)(F)F)ccc2S1(=O)=O | 67* | 109 | 0 | 51* | 98 | -2 | 96
O=C(NCCc1ccccc1)C1CCN(C(=O)c2ccc(F)cc2)CC1 | 107 | 104 | 0 | 1 | nt | nt | nt
CN(C)C(=O)c1snnc1-c1ccccc1 | 103 | 104 | 0 | 11 | nt | nt | nt
CCN(CC)c1ccc(NC(=O)c2cccnc2)cc1 | 134* | 110 | 2 | 13 | 96 | -4 | 99
C#CCOCCOCCOCCNc1nc(N2CCN(C(=O)[C@H]([C@@H](C)CC)n3cc([C@@H](N)CC(C)C)nn3)CC2)nc(N2CCN(C(=O)[C@H](Cc3ccc(O)cc3)n3cc([C@@H](N)C(C)CC)nn3)CC2)n1 (stereo partly drawn) | 156* | 106 | 3 | 21 | 129 | 15 | 103
O=C(CN1CCN(Cc2ccc(Cl)cc2)CC1)N/N=C/c1ccccc1F | 57*[inhibitor] | 68*[inhibitor] | 4 | -30 | 103 | 0 | 96
Cc1noc(C)c1COC(=O)CCc1nc2ccccc2s1 | 127 | 130* | 0 | 8 | 100 | 1 | 98
O=C(CC1C(=O)NCCN1CC1CCCCC1)NCCc1ccc(F)cc1 (stereo not drawn) | 139* | 112 | 0 | -3 | 138 | 57 | 108
NC1=NC(c2ccc(F)cc2)n2c(nc3ccccc32)N1 (stereo not drawn) | 105 | 105 | 1 | 7 | nt | nt | nt
CCCCCCOc1ccc(/C=N/NC(=O)C2CC2)cc1 | 104 | 101 | 0 | 2 | nt | nt | nt
O=C(COC(=O)CCC(=O)c1ccc(F)cc1)NCc1ccco1 | 87 | 74*[inhibitor] | 0 | -8 | 102 | -5 | 101
COc1ccc(CCC(=O)Nc2ccc(-c3noc(-c4ccc(OC)c(OC)c4)n3)cc2)cc1 | 123 | 124* | 0 | 6 | 111 | 3 | 106
Cc1ccc(NC(=O)Cn2nc([N+](=O)[O-])c(Br)c2C)cc1C | 102 | 103 | 0 | 4 | nt | nt | nt
COc1cccc(-n2c(=O)c3sccc3n(CC(=O)NCC3CCCO3)c2=O)c1 (stereo not drawn) | 106 | 100 | 2 | 10 | nt | nt | nt
O=C(CSc1nnc(-c2cccnc2)s1)Nc1ccccc1 | 101 | 103 | 1 | 0 | nt | nt | nt
CCCOc1ccc(C(CC(=O)O)NC(=O)c2ccc3c(c2)OCO3)cc1 (stereo not drawn) | 1.0*[inhibitor] | 2.0*[inhibitor] | 2 | -42 | 100 | -1 | 96
CC1CCCN(Cc2c(O)ccc3c(=O)c(-c4nc5ccccc5s4)c(N)oc23)C1 (stereo not drawn) | 161* | 111 | 0 | 25 | 155 | 30 | 104
COc1ccc(C)cc1NC(=O)COC(C)=O | 79 | 74*[inhibitor] | 1 | -5 | 101 | 0 | 103
CC(C)OC(=O)CSc1nc2ncccc2[nH]1 | 45*[inhibitor] | 33*[inhibitor] | 0 | -14 | 100 | -2 | 102
O=C(NCCCN1CCOCC1)c1ccc2c(c1)N(Cc1ccccc1)C(=O)c1ccccc1S2 | 111 | 101 | 0 | 5 | nt | nt | nt
CCCCNC(=S)N(C)/N=C/c1ccc(OCC(=O)Nc2ccc(OC)cc2)c(OC)c1 | 107 | 142* | 0 | -1 | 108 | 2 | 101
Fc1ccc(CSc2nnc(-c3ccco3)o2)cc1 | 85 | 1.0*[inhibitor] | 0 | -57 | 97 | -8 | 95
COc1ccccc1C(=O)N(Cc1ccco1)C1CCS(=O)(=O)C1 (stereo not drawn) | nt | nt | 1 | nt | nt | nt | nt
CC(Nc1ccccc1)c1ccncc1 (stereo not drawn) | 124 | 133* | 1 | 6 | 102 | -26 | 98
Clc1ccc(-c2nc3cnccn3c2NC2CCCC2)cc1 | 103 | 109 | 0 | 1 | nt | nt | nt
SMILES | MEKK2wt PB1 HTS | MEKK3 PB1 HTS | GRK2 aptamer HTS | MEKK2 mut-MEK5 | MEKK2wt confirm | MEKK2mut confirm | MEKK3-MEK5 inh
Cc1cc(Cl)c2oc(C(=O)N3CCN(c4ccncc4)CC3)c(C)c2c1 | 147* | 106 | 0 | 25* | 153 | 30 | 111
Cc1ccc(C)c(S(=O)(=O)N2CCN(C(=O)Cn3c(=O)cnc4ccccc43)CC2)c1 | nt | nt | 0 | nt | nt | nt | nt
CCC(=O)OC1(C)C(=O)C2=COC(c3ccc(OC)cc3)=CC2=C(Br)C1=O (stereo not drawn) | 99 | 93 | 0 | -2 | nt | nt | nt
CC(C)Cc1nc(SCC(=O)N2CCOCC2)c2c(=O)n(C)c(=O)n(C)c2n1 | 102 | 101 | 7 | 7 | nt | nt | nt
Cc1ccccc1Nc1nnc(SCC(=O)Nc2ccccc2[N+](=O)[O-])s1 | 105 | 133* | 1 | 0 | 96 | -1 | 102
COc1ccc(CCNC(=O)Cn2cnc3ccccc3c2=O)cc1OC | 105 | 129* | 4 | 0 | 105 | -1 | 100
CC1(C)C(C=C(Cl)Cl)C1C(=O)N(Cc1ccccc1Cl)C1CCS(=O)(=O)C1 (stereo not drawn) | 99 | 101 | 4 | -1 | nt | nt | nt
O=C(NNC1=NCCN1Cc1ccccc1)c1cccc(C(F)(F)F)c1 | 128 | 128* | 0 | 25 | 99 | -2 | 96
CCOC(=O)c1c(-c2ccc(OC)cc2)csc1/N=C/N(C)C | 105 | 136* | 0 | 0 | 99 | -5 | 97
COc1cccc(-c2nc(CS(=O)(=O)CC(=O)NCCCN3CCOCC3)c(C)o2)c1 | 99 | 101 | 5 | 0 | nt | nt | nt
CC1CCCC(C)N1C(=O)COC(=O)/C=C/c1ccco1 (stereo not drawn) | nt | nt | 9 | nt | nt | nt | nt
CC(=O)c1cn(C)c(=O)c2ccccc12 | 102 | 98 | 2 | 5 | nt | nt | nt
COc1ccc(NC(=O)Nc2cc(C)ccc2F)cc1 | 78 | 75 | 0 | -13 | nt | nt | nt
COc1cccc(NC(=O)C(OC(=O)c2ccc([N+](=O)[O-])o2)c2ccccc2)c1 (stereo not drawn) | 108 | 100 | 3 | -1 | nt | nt | nt
CNC(=S)N/N=C(\C)c1ccccc1 | 128 | 132* | 3 | 28 | 109 | 2 | 103
CN(C)c1ccc(/C=C2\SC(=O)N(CC(O)Cn3c4ccccc4c4ccccc43)C2=O)cc1 (stereo not drawn) | 95 | 126 | 3 | 3 | nt | nt | nt
CC1(C)CC(=O)C(C(c2cccc([N+](=O)[O-])c2)C2C(=O)CC(C)(C)CC2=O)C(=O)C1 | 99 | 95 | 0 | -1 | nt | nt | nt
CCOC(=O)C1CCN(C(=O)c2cccc(NC(=O)C(CC)CC)c2)CC1 | 81 | 81*[inhibitor] | 0 | -12 | 100 | 0 | 100
CC(C)CCn1c(CN2CCN(C(=O)c3ccco3)CC2)nc2c1c(=O)n(C)c(=O)n2C | 98 | 95 | 2 | 5 | nt | nt | nt
COc1cc(CNc2cccc3[nH]c(C(F)(F)F)nc23)cc(OC)c1 | 149* | 109 | 2 | 24* | 100 | 0 | 106
Cc1cccc(C(C(=O)NCc2ccc(F)cc2)N(C(=O)c2csnn2)C2CC2)c1 (stereo not drawn) | 98 | 99 | 0 | 3 | nt | nt | nt
